Assay outcomes: PubChem, National Center for Advancing Translational Sciences (NCATS)
An excerpt weighted towards active compounds, which were near 14% of everything screened.
4-MU autofl: compounds fluorescent in 4-MU spectral region; compound autofluorescence, 340/450 nm, 4-MU equivalents; stronger effect = higher value; max dye-equivalent concentration, M; 59,000 tested, 11% active; AID 589; in the data active = max dye-equivalent concentration above about 10 nM; inconclusive = mostly about 1.1 nM to 9.6 nM
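Compounds in 100 mM Tris, pH 8.0, sat 15 min at room temperature before fluorescence was read at 340 nm excitation/450 nm emission; a per-plate six-point 4-MU standard curve converted signals to dye-equivalent concentration at each compound concentration.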
CRE-bla Fsk: alters forskolin-stimulated CRE reporter signaling in CHO cells; CHO CRE-bla reporter (cAMP response element driving beta-lactamase), forskolin EC10, beta-lactamase ratio; Potency, µM (doses to about 38.2 µM), for the others: at the top dose activity change, negative = inhibition, most hits filed as activators; 71,000 tested, 2.5% active; active = well fitted activation curve with a large enough effect in the signal ratio, with a control signal flat, not every such curve was filed as active; inconclusive = small, poorly fitted or top-dose-only effect, or effect the other way, or a change in a side signal; the % refers to the signal ratio; note: potency is the fitted concentration of half-maximal effect; % of control where 0% means no effect
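Reporter-gene assay: CHO cells with beta-lactamase behind cAMP responsive elements, co-treated with compound and EC10 NKH 477 for 3 hours at 37 degrees Celsius. Activity came from the 460/530 nm CCF4 emission ratio.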
AID923: qHTS Assay for Allosteric/Competitive Inhibitors of Caspase-1: Spectroscopic Profiling in AFC Spectral Region; AID 923, 2007; Potency, µM (titrated, usually from 57.5 µM), for the others: at the highest dose fluorescence increase, usual class: activators; compound fluorescence, AFC spectral region (405/520 nm); 75,000 tested, 1.1% active; note: potency is the fitted concentration of half-maximal effect; 0% is about no effect
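Compound autofluorescence profiled at 405 nm ex/520 nm em during kinetic caspase 1 run (50 nM enzyme, 5 uM Ac-WEHD-AFC, HEPES pH 7.5, 10 mM DTT). Titration up to 57 uM; baseline from regression intercept, normalized to AFC standard curve.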
HSD17B inhib: inhibitors of human HSD17B10 dehydrogenase. Q99714. recombinant HSD17B10, NADH fluorescence kinetic. Potency, µM (highest dose often 57.1 µM), for the others: top-dose activity change, negative = inhibition, most hits filed as inhibitors. 75,000 tested, 7.6% active. AID 893;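 note: the protocol describes HADH2 (HSD17B10) and not the HSD17B4 of the title; potency is the fitted concentration of half-maximal effect; % is set by controls: 0 for no effect and ±100 for the full control effect; nearly all actives have a fitted effect of over 70% in size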
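His-tagged E. coli-expressed HADH2 at 20 nM in 100 mM Tris-HCl pH 9.0 with 0.01 % Tween-20, preincubated 15 min with compound at room temperature. Reaction with 1 mM NAD+ and 90 uM beta-hydroxybutyryl coenzyme A; NADH fluorescence (360/450 nm) read kinetically over 4 min, last minus first point.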
A350 fluor: compounds fluorescent in Alexa 350 spectral region; max dye-equivalent concentration, M; Compound autofluorescence, 340/450 nm, Alexa 350 dye-equivalents; stronger effect = higher value; 59,000 tested, 11% active; in the data active = max dye-equivalent concentration above about 10 nM; inconclusive = mostly about 1.1 nM to 9.6 nM
HADH2 inhib: blocks human hydroxyacyl-CoA dehydrogenase type II. Q99714. recombinant HADH2, NADH fluorescence, beta-hydroxybutyryl-CoA. Potency, µM (titrated, usually from 57.1 µM), for inactives: top-dose activity change, negative = inhibition, usual class: inhibitors. 73,000 tested, 3.4% active. AID 886; note: potency is the fitted concentration of half-maximal effect; % is set by controls: 0 for no effect and ±100 for the full control effect; nearly all actives have a fitted effect of over 60% in size
Target sequence (Q99714 whole entry, looked up, one chain of several): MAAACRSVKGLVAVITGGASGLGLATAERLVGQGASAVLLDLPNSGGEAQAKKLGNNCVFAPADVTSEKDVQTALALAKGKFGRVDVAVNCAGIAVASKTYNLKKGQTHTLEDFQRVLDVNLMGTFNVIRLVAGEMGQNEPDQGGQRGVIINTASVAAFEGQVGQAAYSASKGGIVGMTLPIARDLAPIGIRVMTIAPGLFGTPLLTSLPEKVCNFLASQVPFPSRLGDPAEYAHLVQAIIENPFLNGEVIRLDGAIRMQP
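E. coli-expressed His-tagged HADH2 tested at 20 nM in alkaline Tris buffer (pH 9.0); oxidation of 90 uM beta-hydroxybutyryl-CoA with 1 mM NAD+ tracked fluorimetrically for 4 min.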
CHO via 24h: cytotoxicity in CRE-bla CHO cells at 24 h | CRE-bla CHO viability, ATP luminescence, 24 h | activity, negative = viability loss, % at 46.1 µM | shares compounds with CRE-bla Fsk | AID 905 | 120 tested, under 10 active
CHO tox 40h: reduces CRE-bla CHO cell viability after 40 hours | shares compounds with CRE-bla Fsk | CRE-bla CHO viability, ATP luminescence, 40 h | Potency, µM, inactives show max response, most hits filed as inhibitors | 120 tested, under 10 active | AID 906
CREB luc CRC: boosts CRE luciferase signal in HEK293 cells | HEK293 CRE-luc2P, NKH477 EC10 potentiation, luminescence, 4 h | AID 907 | 120 tested, 80% active | shares compounds with CRE-bla Fsk | Potency, µM (highest dose often 38.3 µM), inactives show at the top dose activity, positive = activation, most hits filed as activators
The depositor's hits bear a star; i = inactive; ? = inconclusive; · = no result shown; ! = not active in a repeat. Unless noted, calls come from the whole dose curve; as a rule, active = well fitted curve in the direction sought with a large enough effect; inconclusive = small, poorly fitted or top-dose-only effect, or another doubt; inactive = no such curve, though single readings can be large; an effect the other way counts as inactive or inconclusive.

SMILES	4-MU autofl	CRE-bla Fsk	AID923	HSD17B inhib	A350 fluor	HADH2 inhib	CHO via 24h	CHO tox 40h	CREB luc CRC
CC1(C)CC23C(=O)CCC(O)C2(C)CCC13 (configuration not stated)	·	·	1%	-2%	·	·	·	·	·
COc1ccc(-c2nnc(-c3ccc(Br)o3)o2)cc1OC	?	?	1%	?	?	234%	·	·	·
COC(=O)c1cn(CC(=O)NC2CCCCC2)c2ccccc12	i	1%	-2%	0%	i	13%	·	·	·
COCc1cc(=O)[nH]c(Nc2nc(C)c3ccc(C)cc3n2)n1	i	8%	1%	11%	i	-2%	-6	-26%	?
CCn1cc(C(=O)Nc2cccc(NC(C)=O)c2)c2cc(OC)c(OC)cc2c1=O	i	?	-1%	-1%	i	-5%	·	·	·
O=c1[nH]cnc2c1oc1ccccc12	i	?	0%	3%	i	9%	·	·	·
O=c1[nH]c(SCc2ccccc2Cl)nc2c1cnn2-c1ccccc1	·	0.79µM*	1%	37%	·	16%	-19	-21%	6.3µM*
Cc1ccc(-n2ncc3c(=O)[nH]c(SCC(=O)N4CCOCC4)nc32)cc1	i	19%	2%	1%	i	9%	4	2%	?
COC(=O)c1ccc(CSc2ccc3nnc(-c4cccc(F)c4)n3n2)o1	·	7.9µM*	-2%	?	·	?	-14	-18%	13µM*
COc1ccc([C@@H]2CNC(=O)C2)cc1OC1CCCC1	i	0.01µM*!	-1%	-6%	i	7%	-6	-12%	0.028µM*
CN1C(=O)NC(c2ccccc2)C2=C1CN(Cc1ccccc1)C2=O (configuration not stated)	i	·	·	·	i	·	-3	-1%	21%
Cn1c(C(=O)O)cc2cc(F)ccc21	?	-5%	-2%	?	?	1%	·	·	·
Fc1ccc(C2=Nn3c(Cc4ccccc4)nnc3SC2)cc1	i	16%	-2%	5%	i	?	-5	-10%	13µM*
COC(=O)[C@H]1C[C@@H]1[C@H](N)c1ccccc1	·	-1%	1%	-8%	·	-5%	·	·	·
Cc1cc(=O)[nH]c(Nc2cccc(C(F)(F)F)c2)n1	i	-29%	1%	-4%	i	9%	·	·	·
CCCN(CCC)CCNC(=O)c1cc2c(=O)n(C)c3ccccc3c2n1C	·	19%	5%	32µM*	·	-9%	-10	-11%	13µM*
CCCCNc1c(C(=O)OCC)c(C)nc2c1cnn2CC	?	3.2µM*!	-2%	-8%	?	?	-21	?	0.79µM*
CCOc1cc(C2c3c(oc4cc(C)c(Cl)cc4c3=O)C(=O)N2Cc2ccco2)ccc1O (configuration not stated)	1e-07M*	13µM*	1%	?	9e-08M*	?	-21	-25%	0.79µM*
